Sampled rows, rich in hits. Any-hit rate of the full collection: about 2.4%.
D2 antag – D2 dopamine receptor (human) antagonism; P14416; HEK293 TREx D2 cells, calcium flux, dopamine EC80; inhibition, % at 10 µM; 340,000 tested, 2% active; AID 485344; in the data active means inhibition above about 30%; inactive means below that, where a call was filed
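Calcium flux kinetic readout in an inducible HEK293 TREx D2 line plated overnight at 30 C. After 180 s compound exposure, an EC80 dopamine challenge follows with another 180 s kinetic read to detect antagonism.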
D2 PAM-1 – potentiates the human D2 dopamine receptor allosterically. DiscoveRx D2 beta-arrestin cells, luminescence, 90 min; 100% = 57 uM dopamine signal. potentiation, % (concentration not given with the values). 360,000 tested, 0.23% active; in the data active means potentiation above about 50%; inconclusive means mostly about 30% to 49%
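PathHunter D2 cells, attached overnight at 37 deg C, received compound in DMSO plus dopamine at EC20 (50 nM final) for 90 min at 37 deg C. Beta-arrestin recruitment was read as luminescence after 1 h with detection reagent at ambient temperature.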
D2 PAM-2 – positively modulates the human D2 dopamine receptor allosterically; P14416; HEK293 T-REx D2, calcium flux, EC20 dopamine potentiation; potentiation, % at 10 µM; 340,000 tested, 0.34% active; AID 485347;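 active means potentiation over 3 SD above the plate norm, cut at about 30% in these data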
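Potentiation of an EC20 dopamine calcium response is measured in a force-coupled, tetracycline-inducible Hek293 Trex D2 line. Compound-only kinetic reads over 180 s flag agonists before dopamine addition.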
D2 ag-1 – agonists of human D2 dopamine receptor; 340,000 tested, 0.53% active; AID 485358; HEK293 T-REx D2 cells, calcium flux agonist mode; P14416; activation, % at 2 µM;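 active means activation over 3 SD above normal in the single-dose calcium agonist read, cut at about 30% in these data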
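Tetracycline-induced HEK293 Trex cells with D2 receptor force-coupled to calcium signaling, plated overnight at 30 C and loaded with no-wash calcium dye. Calcium flux read kinetically for 180 s after compound addition; responses flag agonists.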
D2 ag-2 – human D2 receptor agonism in beta-arrestin assay. P14416. DiscoveRx PathHunter D2 beta-arrestin, luminescence, 90 min; 100% = 57 uM dopamine signal. AID 624465. 360,000 tested, 0.084% active. activation, % (no concentration beside the values); in the data active means activation above about 40%; inconclusive means between about 15% and that limit
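DiscoveRx PathHunter D2 beta-arrestin cells (2,100/well) attached overnight, then compound-stimulated 90 min at 37 C in HBSS/10 mM HEPES/0.1% Tween-20 buffer; beta-galactosidase complementation read by luminescence after 1 h at ambient temperature. Dopamine 57 uM final (EC100) as control.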
D3 arrestin ag – confirmation of human D3 dopamine receptor agonists, beta-arrestin. shares compounds with D2 ag-1. DiscoveRx D3 beta-arrestin cells, luminescence, 90 min. Potency, µM (doses to about 76.9 µM), actives largely listed as activators. 2,300 tested, 4% active; further: nearly all actives have a fitted effect of over 70% in size
Target sequence (P35462 whole entry, looked up): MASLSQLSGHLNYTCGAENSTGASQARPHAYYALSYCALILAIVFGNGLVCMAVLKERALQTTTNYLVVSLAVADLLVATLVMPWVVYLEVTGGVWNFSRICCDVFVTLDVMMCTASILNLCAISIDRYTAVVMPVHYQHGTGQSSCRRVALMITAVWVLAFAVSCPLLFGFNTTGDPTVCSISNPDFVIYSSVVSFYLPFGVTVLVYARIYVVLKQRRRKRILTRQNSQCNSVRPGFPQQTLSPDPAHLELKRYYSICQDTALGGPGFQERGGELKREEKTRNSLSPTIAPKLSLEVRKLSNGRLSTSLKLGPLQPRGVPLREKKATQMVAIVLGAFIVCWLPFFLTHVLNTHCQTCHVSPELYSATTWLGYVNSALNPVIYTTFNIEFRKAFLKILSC
D2 ag-3 – activates human D2 dopamine receptor in D3 counterscreen | shares compounds with D2 ag-1 | DiscoveRx PathHunter D2 beta-arrestin, luminescence, 90 min; response scale: percent relative to full dopamine signal | Potency, µM (titrated, usually from 76.9 µM), hits mostly activators | 2,300 tested, 5.9% active | AID 720507; further: nearly all actives have a fitted effect of over 70% in size
A number is an active result; – = inactive; ? = inconclusive; · = no result given. Unless noted, the call rests on the fitted dose curve; in most records, active means well fitted activation curve with a large enough effect; inconclusive means small, poorly fitted or top-dose-only effect; inactive means flat fitted curve, though single readings scatter.

SMILES	D2 antag	D2 PAM-1	D2 PAM-2	D2 ag-1	D2 ag-2	D3 arrestin ag	D2 ag-3
O=C(NCCCN1CCN(c2cccc(Cl)c2)CC1)c1cccc(N2CCCC2=O)c1	–	–	–	48.0	–	–	–
O=C1C2CCCN2C(=O)N1CCCCN1CCN(c2cccc(Cl)c2)CC1 (stereo not given)	79.6	–	–	65.8	–	–	–
COC(=O)c1ccc(OCC(O)CN2CCN(CC(O)COc3ccc(C(=O)OC)cc3)CC2)cc1 (stereo not given)	–	–	–	–	–	·	·
CC1(C)CC(N(Cc2ccco2)C(=O)Cc2ccccc2)CCO1 (stereo not given)	–	–	–	–	–	·	·
CCc1ccc2nc(N(CCCN(C)C)C(=O)c3ccc(S(=O)(=O)N4CCCc5ccccc54)cc3)sc2c1	–	–	–	–	–	·	·
Cc1cccc2cc(CNCC3CCCO3)c(Cl)nc12 (stereo not given)	–	–	–	45	–	–	–
O=C(CSc1ncc(-c2ccccc2)nn1)NCc1ccco1	–	–	–	–	–	·	·
COC(=O)c1cc(NC(=O)CC2Oc3ccccc3NC2=O)cc(C(=O)OC)c1 (stereo not given)	–	–	–	–	–	–	–
Cc1ccc(C(=O)C(C)OC(=O)CNS(=O)(=O)c2ccc(C)cc2)cc1 (stereo not given)	–	–	–	–	–	·	·
O=C(c1cc2ccccc2o1)N1CC=C(c2ccccc2)CC1	46.1	–	–	58.5	–	–	–
Cc1cc(NC(=O)CSCC(=O)Nc2cc(Cl)ccc2N2CCN(C)CC2)no1	–	–	–	–	–	–	–
COc1cc(NC(=O)c2cnn3c(C(F)F)cc(C4CC4)nc23)c(OC)cc1Cl	–	–	–	–	–	·	·
COc1ccc(C(CCN2CCN(c3ccccc3)CC2)c2c(OC)cc(OC)c3c(-c4ccccc4)cc(=O)oc23)cc1 (stereo not given)	79	–	–	69	–	?	?
Cc1c(NC(=O)Nc2cccc(C(F)(F)F)c2)sc2nc3n(c(=O)c12)CCC(C)CC3 (stereo not given)	·	·	–	–	·	·	·
CC(C)N(Cc1ccccc1)C(=O)COC(=O)C1CCN(c2ccc(C(F)(F)F)cn2)CC1	–	–	–	–	–	·	·
CCC(C)COC(c1ccccc1)(c1ccccc1)C(Oc1nc(C)cc(C)n1)C(=O)O (stereo not given)	–	–	–	–	–	·	·
COc1cc(C(CCN2CCN(c3ccccc3)CC2)c2c(OC)cc(OC)c3c(C)cc(=O)oc23)cc(OC)c1OC (stereo not given)	–	–	–	–	–	–	–
CCC(C)C(=O)N1CCc2cc(-c3csc(N)n3)ccc21 (stereo not given)	–	–	–	–	–	–	–
O=C(NCCCN1CCN(c2cccc(Cl)c2)CC1)c1sc2ncccc2c1-n1cccc1	·	·	–	·	·	·	·
Cc1ccccc1CN1CCN(C(=O)c2ccco2)CC1	69.7	–	–	80.7	47.4	?	20µM
O=C(/C=C/c1ccc(F)cc1)NC(=S)N1CCN(c2ccccn2)CC1	–	–	–	35.4	–	–	–
CCn1c2ccccc2c2cc(CN3CCN(C(=O)c4ccco4)CC3)ccc21	–	–	–	–	–	?	–
CCOc1cc2sc(N3CCC(C(=O)Nc4ccc(CC)cc4)CC3)nc2cc1Br	·	·	–	–	·	·	·
Cc1cc(OCc2cc(C(=O)N3CCC(Oc4cccnc4)CC3)no2)cc(C)c1Cl	–	–	–	50.7	–	–	?
COc1ccc(CNC(=O)CN2C(=O)CSc3ccc(S(=O)(=O)N4CCC(C)CC4)cc32)cc1	·	·	–	–	·	·	·
SMILES	D2 antag	D2 PAM-1	D2 PAM-2	D2 ag-1	D2 ag-2	D3 arrestin ag	D2 ag-3
Cc1coc2c1c(C)cc1oc(=O)c(CC(=O)NCC(=O)O)c(C)c12	–	–	–	–	–	·	·
COc1ccc(N=C(N)SCc2ccccn2)cc1	44.6	–	–	33.0	–	–	–
COc1ccc(N2CCN(CC(O)COc3ccc(F)cc3)CC2)cc1 (stereo not given)	–	–	–	–	–	·	·
Cc1ccc(S(=O)(=O)Nc2ccc3c(c2)C(=O)c2ccccc2-3)cc1	·	–	·	·	–	·	·
Cc1cccc(C)c1NC(=O)CCSc1nc(-c2ccc3c(c2)OCO3)cc(C(F)(F)F)n1	·	·	–	–	·	·	·
COc1ccc2nc3sc(C(=O)NCCN4CCc5ccccc5C4)cc3cc2c1	53.5	–	–	65.8	?	–	?
CCC(=O)N1c2ccccc2CC1C(=O)NCCc1cc(OC)c(OC)c(OC)c1 (stereo not given)	·	·	–	–	·	·	·
COc1cccc(CC(=O)OCC(=O)N(C)CC(=O)Nc2ccccc2Cl)c1	–	–	–	–	–	–	–
CCCN(CCC)CCNC(=O)CN1C(=O)COc2ccc(S(=O)(=O)N3CCOCC3)cc21	–	–	–	37.5	–	–	–
Cc1ccc(NC(=O)c2nc(S(=O)(=O)Cc3ccccc3C)ncc2Cl)cc1C	34.3	–	–	–	–	–	–
CC(C)CC(=O)N1CCN(Cc2ccc3c(c2)OCO3)CC1	–	–	–	80	?	–	?
Cc1cc(-c2ccc(C)c(S(=O)(=O)NCCC(C)N3CCCCCC3)c2)on1 (stereo not given)	–	–	–	–	–	·	·
Cc1n[nH]c(C)c1CCC(=O)N/N=C/c1cccs1	–	–	–	–	–	–	–
COc1ccccc1C=NNC(=O)NN=Cc1ccccc1OC	·	–	·	·	–	·	·
COc1ccc(CN2C(=O)C(NC(=O)c3ccccc3OC)(C(F)(F)F)N=C2c2ccccc2)cc1 (stereo not given)	·	·	–	–	·	·	·
CN(CC(=O)NNC(=O)CNC(=O)c1cccs1)S(=O)(=O)c1ccc(Cl)cc1	–	–	–	41.8	–	–	–
CCCNC(=O)N1[C@H](c2ccc(C)s2)[C@@H](C)C(=O)[C@@H](C)[C@@H]1c1ccc(C)s1	·	·	–	·	·	·	·
COC(=O)c1nn(-c2ccccc2)c2nnc(Cc3ccc(C)cc3)c(=O)n12	–	–	–	–	–	·	·
COc1ccc(C(=O)C(CCCCC(CN(C)C)C(=O)c2ccc(OC)cc2)CN(C)C)cc1 (stereo not given)	·	–	·	·	–	·	·
CCOC(=O)c1c(S(=O)(=O)N2CCC(C(=O)N3CCN(c4cc(C)ccc4C)CC3)CC2)c(C)n(C)c1C	·	·	–	–	·	·	·
O=S(=O)(NCCc1csc2nc(-c3ccc(Cl)cc3)nn12)c1ccc(Oc2ccccc2)cc1	·	·	–	–	·	·	·
O=C(CN1CCN(Cc2ccccc2)CC1)NC(=O)NC1CCCCC1	–	–	–	–	–	·	·
O=C(O)c1ccc2c(=O)n3c(nc2c1)/C(=C/c1ccc(C(F)(F)F)cc1)CC3	–	–	–	–	–	·	·
COC(=O)c1ccc(NC(=O)CN2CCN(c3ccccn3)CC2)cc1	68.5	–	–	64.2	46.3	–	?
Cc1cc(C(=O)NCCN2CCN(c3cccc(Cl)c3)CC2)n(-c2ccccc2)n1	–	–	–	–	–	·	·
N#C/C(=C\c1c(Oc2ccc(Br)cc2)nc2ccccn2c1=O)c1nc2ccccc2s1	·	·	–	–	·	·	·

Assay outcomes: PubChem, National Center for Advancing Translational Sciences (NCATS)
